# Compound activity (PubChem BioAssay)
# Compounds with a hit are over-represented: about 7.3% of the library has one in this group of screens.
# FLuc counter – counter-screen for miR-21 project: firefly luciferase inhibitors or activators; P08659; purified FLuc, Km substrates, luminescence inhibition; Potency, µM (series often up to 57.5 µM), for the others: at the highest dose activity change, negative = inhibition, usual class: inhibitors; hit rate 6.9% among 360,000;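 further: plate controls were vehicle for no effect and reference inhibitor for full effect; nearly all actives have a fitted effect of over 55% in size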
# Target sequence (P08659 whole entry, looked up): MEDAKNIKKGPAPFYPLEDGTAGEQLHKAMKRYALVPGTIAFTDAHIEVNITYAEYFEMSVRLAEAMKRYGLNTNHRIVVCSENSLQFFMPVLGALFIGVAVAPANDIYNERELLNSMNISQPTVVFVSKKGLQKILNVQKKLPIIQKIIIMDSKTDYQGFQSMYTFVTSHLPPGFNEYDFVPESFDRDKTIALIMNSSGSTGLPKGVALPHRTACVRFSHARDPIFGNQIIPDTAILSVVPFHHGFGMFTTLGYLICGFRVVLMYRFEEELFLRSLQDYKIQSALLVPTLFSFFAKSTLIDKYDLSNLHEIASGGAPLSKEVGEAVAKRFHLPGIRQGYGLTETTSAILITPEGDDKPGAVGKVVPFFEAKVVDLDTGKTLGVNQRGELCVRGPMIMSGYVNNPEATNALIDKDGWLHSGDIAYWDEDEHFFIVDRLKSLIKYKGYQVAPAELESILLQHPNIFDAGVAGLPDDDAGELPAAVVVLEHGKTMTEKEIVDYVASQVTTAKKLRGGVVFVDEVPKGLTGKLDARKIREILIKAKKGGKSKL
#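 Biochemical qHTS of compounds, final roughly 60 µM downward over six points, against 10 nM purified firefly luciferase using Km concentrations of substrates (10 uM D-luciferin, 10 uM ATP) in Tris acetate pH 7.5 buffer; luminescence output.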
# Luc counter – Kinase-Glo luciferase inhibition (counter-screen) | Q27757 | Kinase-Glo luciferase, ATP luminescence, 8 min | Potency, µM (top dose mostly 38.3 µM), without a hit: at the highest dose activity change, negative = inhibition, usual class: inhibitors | hit rate 0.28% among 200,000; further: on the % scale 0 is the no-effect control and ±100 the full control effect; nearly all actives have a fitted effect of over 60% in size
#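 Kinase-Glo luciferase light output from ATP and luciferin was measured with 10 uM ATP, within the enzyme's linear range. Buffer: 50 mM imidazole pH 7.2, 50 mM KCl, 7 mM MgCl2, 0.01% Tween 20, 0.05% BSA; luminescence read after 8 min at ambient temperature.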
# NPC1 prom act – NPC1 promoter activation; Potency, µM (highest dose often 9.22 µM), without a hit: at the highest dose activation, most hits filed as activators; hit rate 2.4% among 320,000; Huh7 NPC1 promoter luciferase reporter, 24 h; further: % of control where 0% means no effect; nearly all actives have a fitted effect of over 60% in size
#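 Compounds in DMSO were transferred onto Huh7 NPC1-luciferase reporter cells pre-incubated 2 h; after 24 h at 37 °C, Amplite reagent was dispensed and luminescence recorded 10 min later.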
# ELG1 genotoxic – induces genotoxicity in HEK293T cells with luciferase-tagged ELG1; HEK293T ELG1-luciferase reporter, luminescence, 16 h; Potency, µM (doses to about 46 µM), for the others: top-dose activity change, positive = activation, hits mostly activators; hit rate 1.3% among 330,000; AID 504466; further: % of control where 0% means no effect; nearly all actives have a fitted effect of over 60% in size
#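 Genotoxic stress is detected as increased luminescence from luciferase-tagged ELG1 in HEK293T cells, measured with ONE-Glo after a 16 hr treatment at 37 °C.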
# SMN2 splice up – SMN2 splice variant enhancement | HEK293 SMN2-luciferase splicing reporter, luminescence, 30-36 h | Potency, µM (highest dose often 46.1 µM), inactives show at the top dose activity change, positive = activation, hits mostly activators | AID 1458 | hit rate 2.8% among 210,000; further: % of control where 0% means no effect; nearly all actives have a fitted effect of over 55% in size
#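 HEK293 cells carry an SMN2 minigene-luciferase reporter in which exon 7 inclusion puts luciferase in frame. Cells were seeded at 2000 cells/well, attached for 10-12 hours, then exposed to compounds for 30-36 hours at 37C before ONE-Glo luminescence.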
# Rab9 prom act – Rab9 promoter activation | AID 485297 | hit rate 2.8% among 320,000 | Potency, µM (series often up to 9.22 µM), for inactives: top-dose activation, negative = inhibition, most hits filed as activators | Huh7 Rab9 promoter-luciferase reporter, luminescence, 24 h; further: % of control where 0% means no effect; nearly all actives have a fitted effect of over 60% in size
#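 Luminescence from Amplite-detected luciferase (10 minutes, ambient) reports Rab9 promoter activation. Before that, stable Rab9-luciferase Huh7 cells (1500/well, reduced-serum OP-MEM I plus 10% FBS) were exposed to compound for 24 hours at 37C.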
# Starred values were filed as active, the others as inactive; ? = inconclusive; nt = no result shown; [ ] = another dose, or the depositor's remark. The call rests on the fitted dose curve; in most records, active means well fitted curve in the direction sought with a large enough effect; inconclusive means small, poorly fitted or top-dose-only effect, or another doubt; inactive means no such curve, though single readings can be large; an effect the other way counts as inactive or inconclusive. Potency means the concentration at half of the fitted maximal effect.
SMILES,FLuc counter,Luc counter,NPC1 prom act,ELG1 genotoxic,SMN2 splice up,Rab9 prom act
COc1ccc(-c2cc(C(=O)N3CC(C)CC(C)C3)c3ccccc3n2)cc1 (centres undefined),?,nt,1.9%,-1.0%,nt,-5.4%
COCCN1CCN(C(=O)c2ccc3oc(CCCc4ccccc4)nc3c2)CC1,0.0%,nt,?,-1.3%,nt,?
CCC(Sc1nc2ccncc2[nH]1)C(=O)Nc1ccc(F)cc1 (centres undefined),-7.2%,nt,nt,nt,-11.3%,nt
Fc1cc(Br)ccc1Nc1c2c(nc3nc(-c4cccs4)nn13)CCCC2,-17.1%,nt,nt,nt,nt,nt
CCCN1CCN(CCCNC(=O)c2ccc3c(c2)sc2nc(-c4ccc(C)cc4)cn23)CC1,0.3%,nt,nt,nt,nt,nt
Cc1cccc(N(C)c2nc3ccccc3c3nnc(C)n23)c1,-1.5%,nt,nt,nt,nt,nt
O=C(Nc1cccc(-c2nc3ccccc3[nH]2)c1)c1cccc(NC(=O)c2ccco2)c1,?,-5.7%,19.4%,-23.4%,-89.6%,0.9%
CCC(C(=O)OCC(=O)Nc1ccc(F)cc1)c1ccccc1 (centres undefined),3.8%,nt,-3.8%,-4.9%,nt,3.1%
COc1cccc(COc2ccc3ccc(=O)oc3c2)c1,13.5µM*,nt,?,?,nt,3.16µM*
COc1ccc(OC)c(N=CC2=C(O)CC(C)(C)CC2=O)c1,-6.5%,-3.9%,1.1%,3.6%,17.5%,1.9%
CCOC(=O)c1c(N)n(-c2ccc(Cl)c(Cl)c2)c2nc3ccccc3nc12,-1.3%,nt,nt,nt,3.0%,nt
COc1ccc(NC(=O)c2c(Cl)n(C)c3ccccc23)cc1,9.53µM*,2.4%,27.5%,16.8%,?,27.6%
O=C(OCC(=O)N1CCCCCC1)c1cccs1,13.5µM*,-9.3%,?,?,?,?
Cc1ccc(C)c(NC(=O)Cn2c(=O)n(CC3CCCO3)c(=O)c3ccccc32)c1 (centres undefined),0.6%,nt,nt,nt,26.2%,nt
CC1CCc2c(sc(NC(=O)c3ccc(Cn4cc([N+](=O)[O-])cn4)o3)c2C#N)C1 (centres undefined),13.5µM*,0.8%,9.2%,0.6%,3.0%,6.5%
CCOc1ccc(-c2oc3cc(Cl)ccc3c(=O)c2O)cc1OC,4.7%,nt,nt,nt,-2.9%,nt
COc1cc(/C=C/c2nc3ccccc3c(=O)[nH]2)cc(OC)c1OC,?,nt,-4.9%,12.0%,nt,0.3%[1.84 µM]
O=C(O)c1ccc(NC(=O)c2cn(-c3ccccc3)nc2-c2ccccc2)cc1,1.2µM*,0.7%,23.4%,11.3%,?,27.9%
COc1cc(C(=O)Oc2ccc(/C=N/NC(=O)c3ccncc3)cc2)cc(OC)c1OC,4.9%,nt,-14.5%,-3.4%,nt,-1.2%
CCOC(=O)c1ccc(NCc2nc3ccccc3[nH]2)cc1,21.3µM*,-8.9%,?,?,2.7%,?
CC(=O)Nc1ccc2nc(-c3ccc(Br)o3)[nH]c2c1,3.79µM*,-22.1%,?,?,?,3.55µM*
COc1cccc(-c2ccc(SCc3ccccn3)nn2)c1,10.7µM*,-15.8%,3.55µM*,?,11.2µM*,2.82µM*
Cc1cc(NC(=O)C(C)C)n(-c2nc3ccccc3s2)n1,?,-7.9%,20.6%,7.3%,-6.0%,?
CC(C)CCNC(=O)c1ccc(Cn2c(SCC(=O)NC(C)C)nc3ccccc3c2=O)cc1,-0.3%,nt,nt,nt,nt,nt
COc1cccc(CNC(=O)Nc2cc(C(=O)NCc3cccc(F)c3)ccc2N2CCCC2)c1,-6.2%,nt,nt,nt,nt,nt
SMILES,FLuc counter,Luc counter,NPC1 prom act,ELG1 genotoxic,SMN2 splice up,Rab9 prom act
Cc1ccc(NC(=O)c2ccc(Cn3cc(Cl)cn3)o2)c(C)c1,-1.7%,nt,0.0%,-5.7%,nt,-4.0%
CC(/C=N/NC(=O)c1nn(C)c(C)c1Br)=C\c1ccccc1,1.9µM*,10.4%,?,?,nt,3.55µM*
COc1ccc(C(=O)N=c2sccn2C)cc1,16.9µM*,-28.7%,?,?,?,?
Cc1ccnc(NC(=S)NC(=O)/C=C/c2ccco2)c1,7.57µM*,0.1%,?,9.2µM*,?,?
Cc1cccc(NC(=O)Cn2c(=O)n(CCC(=O)N3CCc4ccccc4C3)c(=O)c3ccccc32)c1,-3.6%,nt,nt,nt,-2.6%,nt
O=C1c2ccccc2-c2ccc(N(Cc3ccc(Br)cc3)Cc3ccc(Br)cc3)cc21,nt,2.2%[7.66 µM],nt,nt,-1.3%[9.22 µM],nt
CCn1c(SCc2ccc(F)cc2Cl)nc(=O)c2c(C(=O)OC)cc(C3CC3)nc21,-16.4%,nt,nt,nt,nt,nt
O=C(NCCNC(=O)c1ccccn1)c1ccc(Cl)cc1,0.7%,nt,5.9%,-2.6%,nt,5.8%
O=C(Nc1cccc(O)c1)c1cc(-c2ccc3c(c2)OCO3)on1,0.151µM*,nt,?,?,nt,?
CCOC(=O)Cc1csc(NC(=S)NC(=O)c2ccc(C)cc2)n1,12µM*,nt,-13.4%,2.2%,nt,-17.8%
COc1ccc(C(=O)Nc2ccc3oc(-c4cccc5c(Br)cccc45)nc3c2)cc1,0.5%,nt,nt,nt,-3.6%,nt
Cc1ccc(-c2cc(C(=O)N3CCN(c4ccccc4O)CC3)c3ccccc3n2)cc1,2.39µM*,nt,?,-1.3%,nt,?
CCOc1ccc2nc(NC(=O)c3ccccc3)sc2c1,0.536µM*,nt,nt,nt,1.26µM*,nt
CC1(C)CC(=O)C2=C(C1)c1c(ccc3ncccc13)NC2c1cccs1 (centres undefined),-0.7%,0.4%,-19.2%,?,26.3%,-23.6%
O=C(Nc1ccc(N2CCN(C(=O)c3cccs3)CC2)cc1)c1cccc(F)c1,-6.0%,nt,-3.3%,-11.4%,nt,2.7%
CCCN1C(=O)c2[nH]nc(-c3ccccc3O)c2C1c1cccc(OCc2ccccc2)c1 (centres undefined),3.1%,nt,nt,nt,11.0%,nt
Cn1c(C(=O)N/N=C/c2ccccc2)cc2ccccc21,2.69µM*,nt,?,?,nt,2.82µM*
Nc1nc(-c2ccccc2)cn1N,-19.8%,-5.3%,8.4%,-1.2%,-2.0%,6.4%
COc1cc(Br)cc(/C=C/c2ccc3cccc(O)c3n2)c1OC,?,nt,-1.4%,-3.6%,nt,1.8%[1.84 µM]
Cn1ccc2cc(-c3csc(N4CCC(C(N)=O)CC4)n3)ccc21,12µM*,nt,2.82µM*,3.0%,nt,1.26µM*
CNC(=O)CCc1nc(-c2ccc(C(C)(C)C)cc2)no1,4.78µM*,-2.6%,?,14.7%,-16.6%,13.2%
COc1ccc(NS(=O)(=O)NC(=O)c2c(C)n(C)c3ccccc23)cc1,-6.8%,nt,-0.2%,3.3%,nt,-0.4%
Cn1c(=O)cc(C(=O)N/N=C/c2ccc(Cl)cc2)[nH]c1=O,12µM*,nt,-3.4%,-2.5%,nt,-4.9%
COc1cc(C2Nc3ccc4ncccc4c3C3=C2C(=O)CCC3)cc(OC)c1O (centres undefined),-0.7%,4.8%,-12.9%,?,10µM*,-19.6%
O=[N+]([O-])c1cccc(-c2ccc(SCc3ccccn3)nn2)c1,26.9µM*,0.4%,?,?,?,3.98µM*
